Screens as filed in PubChem BioAssay.
Shown are actives, neighbours in structure and some others; about 3.9% of the full set was active somewhere.
CCHF vOTU inh = CCHFV vOTU protease inhibitors, primary screen, biochemical, Pep-AMC substrate, fluorescence. Crimean-Congo hemorrhagic fever virus L polyprotein viral ovarian tumor (vOTU) protease …. inhibition, % at 11.5 µM. 0.55% of 370,000 active; in the data active = inhibition above about 30%
Anthrax LF inh2 = Bacillus anthracis LF protease inhibitors, primary screen, biochemical, multiplex microsphere, MLPCN library; Lethal factor (Bacillus anthracis), P15917; multiplex microsphere protease cleavage assay; inhibition, % at 10 µM; 0.12% of 360,000 active; in the data active = inhibition above about 30%; inconclusive = no clear call, values can overlap the other calls
Target sequence (P15917 whole entry, looked up): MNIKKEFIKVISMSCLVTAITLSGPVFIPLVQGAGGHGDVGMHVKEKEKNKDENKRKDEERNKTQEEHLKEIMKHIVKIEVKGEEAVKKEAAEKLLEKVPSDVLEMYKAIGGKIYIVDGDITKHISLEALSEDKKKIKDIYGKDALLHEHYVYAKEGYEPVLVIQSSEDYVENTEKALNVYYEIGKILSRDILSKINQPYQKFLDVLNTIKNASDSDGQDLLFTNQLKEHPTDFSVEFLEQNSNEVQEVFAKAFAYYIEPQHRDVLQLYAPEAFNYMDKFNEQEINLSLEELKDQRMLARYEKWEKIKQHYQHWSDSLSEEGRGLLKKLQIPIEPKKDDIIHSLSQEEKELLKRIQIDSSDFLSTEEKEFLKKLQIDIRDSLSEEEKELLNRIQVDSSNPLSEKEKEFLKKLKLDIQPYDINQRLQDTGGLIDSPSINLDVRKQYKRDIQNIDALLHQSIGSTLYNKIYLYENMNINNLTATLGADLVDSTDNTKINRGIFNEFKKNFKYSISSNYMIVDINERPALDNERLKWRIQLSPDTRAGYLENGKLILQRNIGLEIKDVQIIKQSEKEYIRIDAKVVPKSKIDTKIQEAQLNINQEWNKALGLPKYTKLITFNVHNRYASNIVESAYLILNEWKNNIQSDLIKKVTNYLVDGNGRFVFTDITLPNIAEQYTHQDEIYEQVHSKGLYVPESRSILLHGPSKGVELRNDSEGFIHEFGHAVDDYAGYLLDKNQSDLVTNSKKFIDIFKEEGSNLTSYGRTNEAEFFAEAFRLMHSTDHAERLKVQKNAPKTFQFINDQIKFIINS
BoNT-A LC inh2 = BoNT/A light chain protease inhibitors, primary screen, biochemical, flow cytometry, MLPCN library. inhibition, % at 10 µM. multiplex microsphere protease substrate cleavage. 0.17% of 360,000 active; in the data active = inhibition above about 30%; inconclusive = no clear call, values can overlap the other calls
3CLpro inhibitor = SARS-CoV 3CLpro protease inhibitors, primary screen, biochemical, quenched FRET; inhibition, % at 6 µM; recombinant SARS-CoV 3CLpro, quenched FRET peptide cleavage; AID 1706, 2009; 0.14% of 290,000 active; Replicase polyprotein 1ab (Severe acute respiratory syndrome coronavirus), P0C6X7; in the data active = inhibition above about 12%
BoNT F protease = BoNT/F light chain protease inhibitors, primary screen, biochemical, flow cytometry, MLPCN library. Botulinum neurotoxin type F light chain protease (Clostridium botulinum). Multiplex microsphere protease cleavage assay. AID 588497, 2011. inhibition, % at 10 µM. 0.22% of 360,000 active; in the data active = inhibition above about 35%, passing the limit was not always enough; inconclusive = no clear call, values can overlap the other calls
Bead autofluor = compound fluorescence in toxin protease inhibitor counterscreen. compound autofluorescence counterscreen, microsphere flow cytometry; hits give high values. fluorescence intensity (concentration not given with the values). 3.1% of 360,000 active; in the data active = fluorescence intensity above about 16000; inconclusive = no clear call, values can overlap the other calls
BoNTA LC inh 1 = BoNT/A light chain protease inhibitors, confirmation, biochemical, flow cytometry, cherry pick 1; multiplex microsphere protease assay; inhibition, % at 10 µM; AID 602139, 2011; shares compounds with BoNT F protease; 3% of 720 active; in the data active = inhibition above about 32%
BoNT-F LC CP1 = BoNT/F light chain protease inhibitors, confirmation, biochemical, flow cytometry, cherry pick 1; shares compounds with BoNT F protease; multiplex microsphere protease cleavage assay; inhibition, % at 10 µM; 720 tested, under 10 active; AID 602140, 2011
LF protease CP1 = Bacillus anthracis LF protease inhibitors, confirmation, biochemical, multiplex microsphere, cherry pick 1. shares compounds with BoNT F protease. 720 tested, under 10 active. multiplex microsphere protease cleavage assay. inhibition, % at 10 µM
Hits are given with their value; 0 = inactive; ? = inconclusive; - = not tested or not shown. Unless noted, no rule for the calls is given here.

SMILES	CCHF vOTU inh	Anthrax LF inh2	BoNT-A LC inh2	3CLpro inhibitor	BoNT F protease	Bead autofluor	BoNTA LC inh 1	BoNT-F LC CP1	LF protease CP1
COc1cc(OC)cc(C(=O)NCc2ccc3[nH]c(C)cc3c2)c1	0	0	48.1	0	0	0	0	0	0
COc1cc(OC)cc(C(=O)Nn2cnnc2)c1	0	37.4	0	0	?	0	0	0	0
CCOc1ccccc1OCC(=O)Nc1nnc(COC)s1	0	?	?	0	53.4	?	0	0	0
CSc1nnc2c(n1)OC(C)=Nc1ccccc1-2	0	0	0	0	0	0	-	-	-
COc1cc(C(=O)Nc2cccc3ncccc23)cc(OC)c1OC	0	0	0	0	0	0	-	-	-
O=C(Nc1ccc(OCC(F)(F)C(F)F)cc1)c1ccncc1	0	0	0	0	0	0	-	-	-
CCCC(=O)Nc1nnc(SCC(=O)NCc2ccc3c(c2)OCO3)s1	0	0	0	0	39.5	0	0	0	0
CCc1nnc(NC(=O)CN2CCN(Cc3ccccc3Cl)CC2)s1	0	42.3	0	0	?	0	0	0	0
O=C(Nc1ccc(F)c(Cl)c1)c1ccc2nc([C@@H]3O[C@H](CO)[C@H](O)[C@H](O)[C@H]3O)[nH]c2c1	0	0	0	-	0	0	-	-	-
CCN(Cc1ccccc1)C(c1cc2cc(C)ccc2[nH]c1=O)c1nnnn1CCOC (stereo not drawn)	0	0	0	0	0	0	0	0	0
O=c1[nH][nH]c2cc(=O)n(-c3ccc(Cl)cc3)nc12	0	0	0	0	0	0	-	-	-
Cc1cc([N+](=O)[O-])nn1Cc1ccccc1F	0	0	0	0	35.3	0	0	0	0
Cc1nn(-c2ccccc2)c2sc(C(=O)NC3CCCCCCC3)cc12	0	-	-	-	-	-	-	-	-
O=S1(=O)N[C@H](Cc2ccccc2)COc2cccc(N3CCCCC3)c21	0	-	-	-	-	-	-	-	-
O=C(O)c1ccc(NS(=O)(=O)c2ccc(C(=O)Nc3ccccc3)cc2)cc1	0	0	0	0	0	0	0	0	0
Cc1ccc(-c2nnnn2C2C/C(=N\NC(N)=S)C3OCC2O3)cc1 (stereo not drawn)	0	0	0	0	0	0	-	-	-
CCN(Cc1ccccc1)C(c1cc2cc(C)cc(C)c2[nH]c1=O)c1nnnn1CCOC (stereo not drawn)	0	0	0	0	0	0	-	-	-
COc1ccc(S(=O)(=O)N2CCCCC2)cc1NC(=O)CSc1nnc(C2CC2)n1C	0	0	0	-	0	?	-	-	-
N#Cc1ccccc1NC(=O)CN1CCN(Cc2ccccc2)CC1	0	0	0	0	46.1	0	0	0	0
OCC[C@H]1C[C@@H](O)[C@H](O)[C@@]2(CCCCO2)O1	0	0	0	-	0	0	-	-	-
Cc1ccc(S(=O)(=O)N2CCCN(c3nc4cc(C)ccc4cc3C#N)CC2)cc1	0	0	39.6	0	0	0	0	0	0
C/C(=N\N1CCN(Cc2ccc(Cl)cc2)CC1)c1ccc([N+](=O)[O-])cc1	0	?	0	0	0	0	-	-	-
CCN1C(=O)CSc2ccc(C(=O)OC)cc21	0	0	0	0	0	0	-	-	-
CCCCC(=O)C1CCN(Cc2ccccc2)CC1	0	0	0	0	0	0	0	0	0
CCn1c(SCc2ccccc2)nnc1C1CCN(S(=O)(=O)c2ccc(OC)cc2)CC1	0	0	0	0	34.7	0	0	0	0
SMILES	CCHF vOTU inh	Anthrax LF inh2	BoNT-A LC inh2	3CLpro inhibitor	BoNT F protease	Bead autofluor	BoNTA LC inh 1	BoNT-F LC CP1	LF protease CP1
c1coc(-c2cnc3ccccc3n2)c1	0	0	0	-	0	0	-	-	-
COc1ccc(/C(O)=C/c2nc3ccccc3n(-c3ccccc3)c2=O)cc1	0	0	0	0	37.2	0	0	0	0
CCOC(=O)C1CCN(CCC(=O)Nc2cc(C)ccc2C)CC1	0	41.5	0	0	?	0	0	0	0
O=C(Nc1c(F)cc(F)cc1Br)c1ccco1	-	0	?	0	0	0	-	-	-
CCOc1ccc(NC(=O)c2[nH]c(C)c(C(C)=O)c2C)cc1	0	0	0	0	35.1	0	0	0	0
O=C(NC1CCCCCC1)C1CCCN(c2ncccn2)C1 (stereo not drawn)	0	0	78.7	0	0	0	0	0	0
CC(=O)Nc1ccc(NS(=O)(=O)c2cc(-c3n[nH]c(=O)c4ccccc34)ccc2C)cc1	0	0	0	0	41.1	0	0	0	0
Cc1c(C(=O)Nc2nccs2)sc2nc(-c3cccs3)cc(C(F)(F)F)c12	0	37.4	39.1	0	0	0	0	0	0
O=C(Nc1cccc(O)c1)c1cccc(S(=O)(=O)Nc2cccc(O)c2)c1	0	0	0	0	0	0	0	0	0
CCN1CCc2[nH]c3ccccc3c2C1	0	0	0	0	54.5	0	0	0	0
CC(=O)c1c(C)nc(-c2ccc(Cl)cc2)nc1N	0	0	0	0	50.4	0	0	0	0
CCC1=Nc2ccccc2-c2nnc(SC)nc2O1	0	0	0	0	0	0	0	0	0
CN1CCc2c(sc3nc(SCC(N)=O)n(-c4ccc(Cl)cc4)c(=O)c23)C1	0	0	65.5	0	0	0	0	0	0
CN(C)S(=O)(=O)c1cc(C(=O)NCCCn2ccc3ccccc32)ccc1Cl	0	0	0	0	0	0	0	0	0
COc1cc2nc(C3CCC3)n(NC(=O)c3ccco3)c(=O)c2cc1OC	0	0	0	0	0	0	-	-	-
O=C(Nc1ccc2nc(-c3cccs3)c(-c3cccs3)nc2c1)NC1CC1	0	54.5	83.4	0	36.2	0	49.9	0	31.3
COc1ccc(-n2ncc3c(=O)n(CC(C)=O)cnc32)cc1	0	0	61.3	0	?	0	0	0	0
N#Cc1cc2[nH]c3ccccc3c2[n+](-c2ccc([N+](=O)[O-])cc2)c1N	0	0	0	0	0	0	-	-	-
Cc1ccc(-n2c(SCC(N)=O)nnc2-c2cnccn2)cc1	0	36.1	0	0	?	0	0	0	0
CS(=O)(=O)N(CC(=O)N1CCOCC1)c1ccccc1	0	44.7	0	0	?	0	0	0	0
Cc1ccc2[nH]c(CNC(=O)C3CCCCC3)cc2c1	0	0	92.6	0	0	0	0	0	0
COc1cccc(OC)c1C(=O)NNS(=O)(=O)c1ccc2ccccc2c1	0	0	0	0	0	0	-	-	-
